Peg3 prom inh: Peg3 promoter-driven luciferase inhibitors, primary screen, cell-based, HeLa, luciferase luminescence; HeLa PEG-Prom luciferase reporter, overnight; inhibition, % at 20 µM; 1.7% of 360,000 active;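 active = inhibition of at least 50% at 20 µM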
Mdm2-MdmX inh: inhibitors of human Mdm2-MdmX association, primary screen, cell-based, luminescence, split luciferase, SaOS-2, uHTS; SaOS-2 split-luciferase Mdm2/MdmX complementation; 3% of 330,000 active; inhibition, % at 8 µM; Protein Mdm4 (Homo sapiens) + E3 ubiquitin-protein ligase Mdm2 (Homo sapiens), …;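 active = inhibition of at least 50% at 8 µM in the primary screen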
CF NFkB inh: inhibitors of PAF-induced NF-kB signaling, primary screen, cell-based, GFP fluorescence, uHTS | AID 588850, 2011 | inhibition, % at 5 µM | KKLEB NF-kB-GFP reporter, GFP fluorescence overnight | 0.86% of 360,000 active;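 active = at least 50% inhibition at 5 µM, scaled per plate between neutral and stimulator controls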;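 also: PAF is a Pseudomonas aeruginosa culture filtrate used as stimulus; plate controls were PAF-stimulated DMSO wells for no effect and unstimulated DMSO wells for full effect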
ABHD5 PLIN5 PPI: ABHD5-PLIN5 interaction inhibitors, primary screen, cell lysate, split luciferase complementation, luminescence | 0.78% of 360,000 active | Perilipin-5 (Homo sapiens) + 1-acylglycerol-3-phosphate O-acyltransferase ABHD5 (Homo … | AID 602281, 2012 | inhibition, % at 4 µM | Split G. princeps luciferase complementation, 4 h;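 active = inhibition above the mean inhibition across every tested compound plus 3 SD, cut at about 22% in these data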;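 also: 0% = DMSO only wells and the 100% control is not disclosed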
Target sequence (Q00G26 whole entry, looked up): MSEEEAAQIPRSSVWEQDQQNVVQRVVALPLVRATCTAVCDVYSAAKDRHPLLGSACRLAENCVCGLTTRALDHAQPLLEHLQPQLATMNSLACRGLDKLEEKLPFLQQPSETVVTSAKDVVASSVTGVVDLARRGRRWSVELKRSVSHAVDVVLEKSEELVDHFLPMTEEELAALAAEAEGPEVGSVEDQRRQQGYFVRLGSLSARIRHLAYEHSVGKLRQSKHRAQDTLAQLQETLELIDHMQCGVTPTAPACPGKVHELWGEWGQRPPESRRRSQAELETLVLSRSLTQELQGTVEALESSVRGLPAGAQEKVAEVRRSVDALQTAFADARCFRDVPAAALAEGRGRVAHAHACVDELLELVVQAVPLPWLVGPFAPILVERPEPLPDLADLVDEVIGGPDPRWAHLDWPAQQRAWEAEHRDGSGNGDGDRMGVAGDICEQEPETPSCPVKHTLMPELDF
Target sequence (Q8WTS1 whole entry, looked up): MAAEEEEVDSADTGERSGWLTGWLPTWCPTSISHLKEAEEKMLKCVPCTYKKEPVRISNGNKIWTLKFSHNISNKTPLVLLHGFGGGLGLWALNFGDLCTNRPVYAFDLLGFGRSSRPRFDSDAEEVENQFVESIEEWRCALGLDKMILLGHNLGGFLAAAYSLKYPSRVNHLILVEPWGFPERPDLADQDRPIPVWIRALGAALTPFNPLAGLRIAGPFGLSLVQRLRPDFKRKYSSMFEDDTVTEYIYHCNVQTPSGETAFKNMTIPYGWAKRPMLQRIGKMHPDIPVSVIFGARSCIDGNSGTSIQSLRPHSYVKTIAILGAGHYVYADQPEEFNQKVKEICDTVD
KKLEB cytotox: cytotoxicity in KKLEB CF airway cells, primary screen, cytotoxicity control for CF NF-kB inhibitor project, cell-based, uHTS, fluorescence assay plates; activity change (cytotoxicity), % at 5 µM; KKLEB CF airway cells viability, ATPlite luminescence, overnight; stronger effect = lower value; cells stimulated with P. aeruginosa culture filtrate; 0.36% of 360,000 active;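 active = corrected activity change at or below -50% at 5 µM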
HIF-2a inh: HIF-2a reporter inhibitors, primary screen, luminescence, 786-0 RCC cells; 786-0 RCC cells HIF-2a reporter, luciferase luminescence, overnight; inhibition, % at 18.8 µM; 0.72% of 360,000 active; AID 624352, 2012;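 active = inhibition of the luminescence signal of 40% or more relative to plate controls, in a single-dose primary screen at 18.75 µM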
Mdm2 MdmX conf: Mdm2-MdmX complex disruptors, retested hits, confirmation, luminescence, single concentration | shares compounds with Mdm2-MdmX inh | Mdm2-MdmX binding, luminescent assay | inhibition, % at 8 µM | 55% of 10,000 active; in the data active = inhibition above about 40%
FLuc counter: full-length luciferase signal inhibition, confirmation, counter-screen for Mdm2/MdmX interaction inhibitor project, cell-based, single concentration, SaOS-2. shares compounds with Mdm2-MdmX inh. SaOS-2 full-length luciferase counterscreen, luminescence. inhibition, % at 8 µM. 77% of 6,200 active;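 active = mean inhibition at 8 µM reaching about 37%, which flags the compound as non-specific, limit read from the data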;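 also: p53-null SaOS-2 cells with luciferase driven by a doxycycline-inducible promoter; compound on cells about two nights before reading with doxycycline added after day one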
* = called active by the depositor; / = no result shown. Rows were chosen to be rich in hits. Some 4.6% of all compounds tested hit in one or more screens of this group.

SMILES | Peg3 prom inh | Mdm2-MdmX inh | CF NFkB inh | ABHD5 PLIN5 PPI | KKLEB cytotox | HIF-2a inh | Mdm2 MdmX conf | FLuc counter
Cc1ccc(CN2CC(C(=O)NNC(=O)c3ccc(F)cc3)CC2=O)cc1 (configuration not stated) | 4.0 | 6.9 | 1.0 | 1.0 | -21.8 | 4.8 | / | /
O=C(CSc1ccc2ccccc2n1)N/N=C/c1ccccc1O | 13.4 | 60.6* | -10.4 | -5.3 | -1.9 | -8.2 | 68.5* | 74.0*
Cc1ccc2[nH]c3c(=O)n(CC(=O)NCCCN4CCN(c5ccc(F)cc5)CC4)ncc3c2c1 | 30.7 | 69.0* | -9.6 | 2.0 | 5.5 | 12.9 | 35.9 | /
Oc1ccc(C[C@H]2CNC(=S)N2CC2CCCN2C[C@H](Cc2ccc(O)cc2)N2C[C@H](Cc3ccccc3)N(CCc3ccccc3)C2=S)cc1 (some centres not stated) | 12.3 | / | 8.8 | 4.4 | 7.5 | -2.5 | / | /
O=C(Cc1c[nH]c2ccccc12)Nc1nnc(C2CC2)s1 | -12.9 | 78.5* | 10.0 | -9.6 | -11.1 | -38.2 | 65.2* | 84.4*
Cn1c(=O)c2c(nc(SCC(=O)c3cccs3)n2Cc2ccc(F)cc2)n(C)c1=O | 23.5 | 15.9 | 16.4 | 7.0 | -13.2 | -22.5 | / | /
O=C(Nc1nc(-c2ccc(F)c(F)c2)cs1)Nc1ccc(F)cc1F | 4.8 | 83.0* | -9.5 | -3.9 | 7.4 | -62.9 | 62.4* | 14.7
COC(=O)Nc1nc(-c2ccccc2)c(C(=O)c2ccccc2)s1 | 16.1 | 61.3* | 48.8 | -2.9 | -30.6 | 21.2 | 54.1* | 95.2*
COc1cc(-c2nc(-c3ccccc3)c(-c3cccs3)[nH]2)cc(OC)c1OC | -3.0 | 76.0* | -57.9 | 5.1 | 8.7 | 3.1 | 40.0* | 100.2*
O=C(NC1CCCC1)c1sc(=S)n2c1[nH]c(=O)c1ccccc12 | 27.6 | 56.9* | 46.6 | -2.1 | -25.0 | -15.3 | 9.2 | /
COc1ccccc1Cc1c(C2CCCCC2)nc2c3ccccc3ccn12 | / | / | / | 6.3 | / | -13.1 | / | /
O=C(C1=C[C@@H](c2ccccc2)C[C@@H](OCc2ccc(CO)cc2)O1)N1CCN(Cc2ccc3c(c2)OCO3)CC1 | 17.0 | 51.9* | 5.6 | 10.3 | -2.8 | 5.0 | 47.8* | 69.3*
O=C(N/N=C/c1ccco1)c1cc2ccccc2o1 | -91.9 | 9.1 | 9.7 | -2.9 | -12.7 | -104.0 | / | /
COc1ccc(C2CC(c3ccccc3)=NN2c2ccc(S(N)(=O)=O)cc2)cc1 (configuration not stated) | 4.9 | 42.3 | 0.3 | 0.8 | 26.9 | -26.5 | / | /
Cc1ccc(-n2c(O)c(/C=N/NC(=O)C3COc4ccccc4O3)c3ccccc3c2=O)cc1 (configuration not stated) | 12.5 | 60.4* | 1.8 | -2.9 | -2.2 | 10.0 | -1.6 | /
CCN1CCN(CCNC(=O)c2ccc3c(c2)N(Cc2ccc(F)cc2)C(=O)c2ccccc2S3=O)CC1 (configuration not stated) | 38.0 | 14.5 | 5.2 | -3.4 | -2.0 | -0.2 | / | /
CCc1ccc(-c2cn(-c3nc(C)cc(C)n3)c(=N)o2)cc1 | -6.2 | 53.4* | 15.8 | 5.7 | -11.3 | -103.5 | 52.2* | 67.9*
COc1cc(C(=O)OCC(=O)Nc2ccccc2C(=O)NC2CC2)c([N+](=O)[O-])cc1OC | 7.1 | -1.6 | 14.6 | -6.9 | 4.8 | 7.3 | / | /
C=CCOc1ccc(C2NC(=S)NC(C)=C2C(=O)c2ccccc2)cc1OC (configuration not stated) | 21.0 | 24.9 | -1.6 | 7.5 | -14.7 | 11.7 | / | /
CC(=O)Nc1ccc(NC(=O)CN(c2ccc(C34CC5CC(CC(C5)C3)C4)cc2)S(C)(=O)=O)cc1 | 6.0 | 56.2* | -20.3 | -9.9 | -1.8 | -24.4 | 29.2 | /
CCOc1ccc(OCC(O)CNC2CCN(Cc3ccccc3)CC2)cc1 (configuration not stated) | 9.7 | 44.0 | 10.8 | 4.3 | -7.0 | 15.9 | / | /
COc1ccc(C2CC(c3ccccc3Cl)=NN2c2ccc(S(N)(=O)=O)cc2)cc1 (configuration not stated) | 25.3 | 45.4 | 1.8 | -11.3 | 34.9 | 1.8 | / | /
Oc1c(N=NC(=S)Nc2ccccc2F)c2ccccc2n1Cc1ccccc1F | 9.4 | 64.0* | 25.4 | -3.7 | -14.7 | 6.9 | 48.1* | 46.3*
CCSc1nc(-c2ccc(OC)cc2)cc(-c2ccccc2)c1C#N | 21.8 | 20.5 | 21.4 | -3.6 | -5.2 | 1.4 | / | /
COc1ccc(C(=O)Nc2ccc(NC(=O)c3ccccc3)cc2)cc1S(=O)(=O)N1CCOCC1 | 17.2 | 85.6* | 12.8 | 8.6 | -17.8 | -4.3 | -5.3 | /
SMILES | Peg3 prom inh | Mdm2-MdmX inh | CF NFkB inh | ABHD5 PLIN5 PPI | KKLEB cytotox | HIF-2a inh | Mdm2 MdmX conf | FLuc counter
O=C(CCl)Nc1ccc(Oc2cnc3ccccc3n2)cc1 | -66.8 | 67.4* | 15.9 | 6.0 | -1.5 | -58.2 | 49.5* | 14.2
Cc1ccc(NC2CCCN(C(=O)CCn3nccc3C)C2)cc1C (configuration not stated) | -26.3 | 7.7 | -19.6 | 12.8 | 9.6 | -27.3 | / | /
CCOC(=O)c1cc2c(=O)n3ccccc3nc2n(Cc2ccco2)c1=NC(=O)c1cccc(OC)c1 | -13.3 | -31.1 | -21.2 | 14.6 | 9.4 | -9.7 | / | /
CCCOc1ccc(C(=O)CCNC(Cc2c[nH]c3ccccc23)C(=O)O)cc1 (configuration not stated) | 37.8 | 86.5* | -2.3 | 4.5 | 4.1 | 13.0 | 21.1 | /
CN(CC(=O)Nc1cccc(F)c1)CC(=O)N(C)CC(=O)Nc1ccccc1Br | 17.9 | -1.0 | -10.8 | 1.2 | -1.6 | 1.0 | / | /
CCOC(=O)C1CCCCN1C(=O)c1ccc2nc(Cc3ccc(OC)cc3)oc2c1 (configuration not stated) | 4.2 | 22.6 | 1.1 | 4.8 | -4.3 | -9.8 | / | /
COc1ccc(NS(=O)(=O)c2cccc(C(=O)NNC(=O)c3ccccc3O)c2)cc1 | -0.9 | 52.8* | -30.2 | 1.4 | 5.4 | -51.4 | 55.5* | 58.5*
CN1CCN(CCC=C2c3ccccc3Sc3ccc(S(=O)(=O)N(C)C)cc32)CC1 | -27.1 | 50.5* | 34.2 | 11.1 | -6.2 | -91.6 | 31.1 | /
c1ccc(C(c2ccccc2)N2CCN(c3nc4ccccc4n4cnnc34)CC2)cc1 | / | 67.9* | / | / | / | / | 18.2 | /
CCC[C@@H]1C[C@@]1(CCC)[C@@H](NP(=O)(c1ccccc1)c1ccccc1)c1ccc(C(=O)OC)cc1 | / | 75.1* | / | / | / | / | 38.9 | 73.0*

Bioassay records deposited in PubChem BioAssay by several laboratories.
